Values joined by “and” are separate entries in the source; they are usually repeats but may differ in a detail not shown here. Equal entries are not always repeated. About 2,000 (36%) of roughly 5,500 compounds were called active. Not shown: some 18% with an inconclusive outcome. Cut-off read from the data, not from the text of the source: active = normalized growth mostly below about 0.91 (no sharp cut-off); inconclusive = no clear call, values can overlap the other calls; inactive = mostly above about 0.92. Some of the results follow.
Assay: chemical genetic growth profiling, strain panel (AID 1159580);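 note: tested at 20 µM; growth read once vehicle control cultures reached saturation at 30 °C; 1 = growth at the plate median or of vehicle wells; lower values mean less growth of the strain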
Conditions: growth OD
[1] = S. cerevisiae deletion strains, locus YAL013W, strain DEP1, active compounds read low
[2] = S. cerevisiae deletion strains, locus YAL040C, strain CLN3, active compounds read low
[3] = S. cerevisiae deletion strains, locus YDR150W, strain NUM1, active compounds read low
[4] = S. cerevisiae deletion strains, locus YDR363W, strain ESC2, active compounds read low
[5] = S. cerevisiae deletion strains, locus YER002W, strain NOP16, active compounds read low
[6] = S. cerevisiae deletion strains, locus YGR078C, strain PAC10, active compounds read low
[7] = S. cerevisiae deletion strains, locus YGR229C, strain SMI1, active compounds read low
[8] = S. cerevisiae deletion strains, locus YJR075W, strain HOC1, active compounds read low
[9] = S. cerevisiae deletion strains, locus YMR263W, strain SAP30, active compounds read low
[10] = S. cerevisiae deletion strains, locus YMR307W, strain GAS1, active compounds read low
[11] = S. cerevisiae deletion strains, locus YNL128W, strain TEP1, active compounds read low
[12] = S. cerevisiae deletion strains, locus YNL153C, strain GIM3, active compounds read low
[13] = S. cerevisiae deletion strains, locus YNL175C, strain NOP13, active compounds read low
[14] = S. cerevisiae deletion strains, locus YNL197C, strain WHI3, active compounds read low
[15] = S. cerevisiae deletion strains, locus YNL224C, strain SQS1, active compounds read low
[16] = S. cerevisiae deletion strains, locus YNL322C, strain KRE1, active compounds read low
[17] = S. cerevisiae deletion strains, locus YOR083W, strain WHI5 (second series), active compounds read low
[18] = S. cerevisiae deletion strains, locus YCL061C, strain MRC1 (second series), active compounds read low

Measured: normalized growth

NC(N)=NC(=O)c1nc(Cl)c(N2CCCCCC2)nc1N
inactive: [1] 1.01 and 0.962 | [2] 1.09 | S. cerevisiae deletion strains, locus YBR021W, strain FUR4, active compounds read low 1.02 | S. cerevisiae deletion strains, locus YBR229C, strain ROT2, active compounds read low 1.01 | S. cerevisiae deletion strains, locus YCL029C, strain bik1, active compounds read low 1.01 | S. cerevisiae deletion strains, locus YDL035C, strain GPR1, active compounds read low 1 | S. cerevisiae deletion strains, locus YDL074C, strain BRE1, active compounds read low 0.989 | S. cerevisiae deletion strains, locus YDL101C, strain DUN1, active compounds read low 1.02 | S. cerevisiae deletion strains, locus YDL134C, strain PPH21, active compounds read low 1.01 | S. cerevisiae deletion strains, locus YDL185W, strain tfp1, active compounds read low 1.02 | S. cerevisiae deletion strains, locus YDL192W, strain arf1, active compounds read low 1.01 | S. cerevisiae deletion strains, locus YDR101C, strain arx1, active compounds read low 1 | [3] 1.01 | S. cerevisiae deletion strains, locus YDR162C, strain NBP2, active compounds read low 1.03 | S. cerevisiae deletion strains, locus YDR318W, strain mcm21, active compounds read low 1.01 | [4] 0.986 | S. cerevisiae deletion strains, locus YDR388W, active compounds read low 1.01 | S. cerevisiae deletion strains, locus YDR502C, strain sam2, active compounds read low 1.01 | S. cerevisiae deletion strains, locus YEL061C, strain CIN8, active compounds read low 1.01 | [5] 1.02 | S. cerevisiae deletion strains, locus YER110C, active compounds read low 1 | S. cerevisiae deletion strains, locus YER155C, strain BEM2, active compounds read low 1.01 | S. cerevisiae deletion strains, locus YER167W, strain BCK2, active compounds read low 1 | S. cerevisiae deletion strains, locus YGL078C, strain dbp3, active compounds read low 1.02 | S. cerevisiae deletion strains, locus YGL086W, strain mad1, active compounds read low 0.998 | S. cerevisiae deletion strains, locus YGL248W, strain PDE1, active compounds read low 1.01 | [6] 0.991 | S. cerevisiae deletion strains, locus YGR135W, strain pre9, active compounds read low 0.995 | [7] 1.01 and 0.996 | S. cerevisiae deletion strains, locus YGR252W, strain gcn5, active compounds read low 0.853 | S. cerevisiae deletion strains, locus YHR030C, strain SLT2, active compounds read low 1.01 and 1.06 | S. cerevisiae deletion strains, locus YHR079C, strain IRE1 (second series), active compounds read low 1.02 | S. cerevisiae deletion strains, locus YHR079C, strain IRE1, active compounds read low 1.06 | S. cerevisiae deletion strains, locus YHR094C, strain hxt1, active compounds read low 1.01 | S. cerevisiae deletion strains, locus YHR129C, strain ARP1, active compounds read low 1 | S. cerevisiae deletion strains, locus YHR200W, strain rpn10, active compounds read low 1.02 | S. cerevisiae deletion strains, locus YIL066C, strain RNR3, active compounds read low 1.02 | S. cerevisiae deletion strains, locus YIL073C, strain SPO22, active compounds read low 1.08 | S. cerevisiae deletion strains, locus YIL125W, strain kgd1, active compounds read low 1.01 | S. cerevisiae deletion strains, locus YIR030C, strain dcg1, active compounds read low 1.02 | S. cerevisiae deletion strains, locus YJL095W, strain BCK1, active compounds read low 0.986 and 1.06 | S. cerevisiae deletion strains, locus YJL134W, strain LCB3, active compounds read low 1.01 | S. cerevisiae deletion strains, locus YJL168C, strain set2, active compounds read low 1.02 | S. cerevisiae deletion strains, locus YJL187C, strain SWE1 (second series), active compounds read low 1.02 | S. cerevisiae deletion strains, locus YJR043C, strain POL32, active compounds read low 0.982 | S. cerevisiae deletion strains, locus YJR066W, strain TOR1, active compounds read low 1.02 | [8] 0.988 | S. cerevisiae deletion strains, locus YKL009W, strain mrt4, active compounds read low 0.999 | S. cerevisiae deletion strains, locus YKL068W, active compounds read low 1.01 | S. cerevisiae deletion strains, locus YKL085W, strain MDH1 (second series), active compounds read low 1.01 | S. cerevisiae deletion strains, locus YKL085W, strain MDH1, active compounds read low 1.01 | S. cerevisiae deletion strains, locus YKL190W, strain CNB1, active compounds read low 1.01 | S. cerevisiae deletion strains, locus YKR001C, strain vps1, active compounds read low 1.02 | S. cerevisiae deletion strains, locus YLR039C, strain RIC1, active compounds read low 1.14 | S. cerevisiae deletion strains, locus YLR058C, strain SHM2, active compounds read low 1.02 | S. cerevisiae deletion strains, locus YLR102C, strain apc9, active compounds read low 1.01 | S. cerevisiae deletion strains, locus YLR113W, strain HOG1, active compounds read low 0.973 | S. cerevisiae deletion strains, locus YLR262C, strain YPT6, active compounds read low 1.16 | S. cerevisiae deletion strains, locus YLR268W, strain sec22, active compounds read low 1.02 | S. cerevisiae deletion strains, locus YLR330W, strain CHS5, active compounds read low 1.02 | S. cerevisiae deletion strains, locus YLR342W, strain FKS1 (second series), active compounds read low 0.887 | S. cerevisiae deletion strains, locus YLR371W, strain rom2, active compounds read low 1.03 | S. cerevisiae deletion strains, locus YLR418C, strain cdc73, active compounds read low 0.91 | S. cerevisiae deletion strains, locus YML016C, strain PPZ1, active compounds read low 1.01 | S. cerevisiae deletion strains, locus YML032C, strain rad52, active compounds read low 1.01 | S. cerevisiae deletion strains, locus YML124C, strain tub3, active compounds read low 1.01 | S. cerevisiae deletion strains, locus YMR078C, strain ctf18, active compounds read low 1.01 | S. cerevisiae deletion strains, locus YMR223W, strain ubp8, active compounds read low 0.999 | [9] 1.01 and 0.995 | [10] 0.88 | S. cerevisiae deletion strains, locus YNL067W, strain RPL9B, active compounds read low 1 | [11] 1.02 | [12] 1.01 and 0.97 | [13] 1.03 | S. cerevisiae deletion strains, locus YNL183C, strain NPR1, active compounds read low 1.02 | [14] 1.07 | [15] 1.01 | S. cerevisiae deletion strains, locus YNL233W, strain BNI4, active compounds read low 1 | S. cerevisiae deletion strains, locus YNL250W, strain rad50, active compounds read low 1.01 | S. cerevisiae deletion strains, locus YNL271C, strain bni1, active compounds read low 1.02 | S. cerevisiae deletion strains, locus YNL298W, strain CLA4, active compounds read low 1 | S. cerevisiae deletion strains, locus YNL307C, strain MCK1, active compounds read low 0.989 | [16] 1.01 | S. cerevisiae deletion strains, locus YNR052C, strain pop2, active compounds read low 1.02 | S. cerevisiae deletion strains, locus YOL006C, strain TOP1, active compounds read low 0.995 | S. cerevisiae deletion strains, locus YOL147C, strain pex11, active compounds read low 1 | S. cerevisiae deletion strains, locus YOR061W, strain CKA2, active compounds read low 1.01 | S. cerevisiae deletion strains, locus YOR069W, strain VPS5, active compounds read low 1.01 | [17] 0.979 | S. cerevisiae deletion strains, locus YOR136W, strain idh2, active compounds read low 1.02 | S. cerevisiae deletion strains, locus YOR144C, strain elg1, active compounds read low 1.01 | S. cerevisiae deletion strains, locus YOR184W, strain ser1, active compounds read low 1.02 | S. cerevisiae deletion strains, locus YOR231W, strain MKK1, active compounds read low 1.02 | S. cerevisiae deletion strains, locus YOR316C, strain cot1, active compounds read low 1.01 | S. cerevisiae deletion strains, locus YPL055C, strain LGE1, active compounds read low 1.01 and 0.902 | S. cerevisiae deletion strains, locus YPL241C, strain CIN2, active compounds read low 1.01 | S. cerevisiae deletion strains, locus YPL256C, strain CLN2, active compounds read low 1.09 | S. cerevisiae deletion strains, locus YPR119W, strain clb2, active compounds read low 1.01 | S. cerevisiae deletion strains, locus YPR141C, strain kar3, active compounds read low 1.02 | S. cerevisiae deletion strains, locus YPR163C, strain tif3, active compounds read low 1.02 | S. cerevisiae deletion strains, locus YPR167C, strain met16, active compounds read low 1.01 | S. cerevisiae deletion strains, strain wtn01, active compounds read low 1.01 | S. cerevisiae strains, strain wild type, active compounds read low 1.01
active: S. cerevisiae deletion strains, locus YOL012C, strain htz1 2.1 [resistant]

NC(=Nc1ccccc1)NC(=O)c1nc(Cl)c(N)nc1N
inactive: [1] 0.975 | [2] 0.997 | [18] 1 | [3] 0.999 | [4] 0.973 | [5] 0.991 | [7] 1 | [10] 0.993 | [12] 0.986 | [13] 1.01 | [14] 1.01 | [15] 1 | [16] 0.992 | [17] 1

CC(C)CN(C)c1nc(N)c(C(=O)N=C(N)N)nc1Cl
inactive: [2] 0.968 | [18] 0.963 | [5] 1.04 | [6] 0.99 | [8] 0.957 | [9] 0.986 | [10] 0.971 | [11] 0.986 | [12] 0.855 | [13] 1.01 | [14] 1 | [15] 1.03
active: [17] 0.866

From PubChem BioAssay AID1159580 (chemical genetic matrix, 2015)
